The list is not random: actives were taken first. Their share in the collection is about 3.8%.
Y pestis TopoI: inhibitors of Yersinia pestis topoisomerase I. Y. pestis Topo-I cleavage product accumulation, plate reader. 360,000 tested, 0.064% active. activity, % at 10 µM; in the data active = activity above about 50%, passing the limit was not always enough
Mtb hypoxia rep: reduces hypoxia-regulated biosensor signal in M. tuberculosis; M. tuberculosis hypoxia-regulated fluorescent reporter, fluorescence; fluorescence inhibition, % (test concentration not listed); 300,000 tested, 0.1% active; in the data active = fluorescence inhibition mostly above about 23%, no sharp cut-off; inactive = mostly below about 17%
PrP 5UTR inh: inhibition of PrP 5' UTR reporter expression. AID 488862. inhibition, % (concentration not given with the values). cell-based PrP 5' UTR mRNA reporter, plate reader. 340,000 tested, 0.35% active; in the data active = inhibition above about 52%
PrPC TRFRET: cell surface PrPC inhibition, primary TR-FRET screen; TR-FRET read-out; inhibition, % at 13.8 µM; 370,000 tested, 0.43% active; in the data active = inhibition above about 24%
GDH-TPI inh: GDH-TPI coupled enzyme inhibition counter-screen | inhibition, % at 4.8 µM | GDH-TPI coupled enzyme counterscreen, NADH absorbance | 360,000 tested, 1.2% active; in the data active = inhibition above about 30%
Mtb FBA inh: inhibitors of M. tuberculosis fructose-bisphosphate aldolase; AID 588726; 360,000 tested, 2.3% active; P9WQA3; purified M. tuberculosis FBA, fluorescence read-out; inhibition, % at 1 µM; in the data active = inhibition above about 27%
Target sequence (P9WQA3 whole entry, looked up): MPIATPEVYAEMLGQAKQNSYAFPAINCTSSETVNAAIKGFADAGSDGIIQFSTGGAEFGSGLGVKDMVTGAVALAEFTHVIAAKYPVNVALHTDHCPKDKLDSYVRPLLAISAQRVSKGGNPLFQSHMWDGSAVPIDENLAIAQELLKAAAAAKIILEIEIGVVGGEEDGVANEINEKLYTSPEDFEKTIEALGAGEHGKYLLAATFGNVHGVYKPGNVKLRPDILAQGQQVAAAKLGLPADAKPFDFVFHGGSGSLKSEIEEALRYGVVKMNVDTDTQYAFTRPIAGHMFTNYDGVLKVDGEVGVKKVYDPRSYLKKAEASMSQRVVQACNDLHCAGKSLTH
Numbers stand for hits; 0 = inactive; - = not tested or not shown; + = active, no number.

SMILES	Y pestis TopoI	Mtb hypoxia rep	PrP 5UTR inh	PrPC TRFRET	GDH-TPI inh	Mtb FBA inh
Cc1c(NC(=S)N/N=C/C=C/c2ccccc2)c(=O)n(-c2ccccc2)n1C	0	-	0	0	62	0
NCCSC1CC(=O)N(c2ccc(F)cc2)C1=O (stereo not drawn)	0	0	0	0	0	0
Cc1c(C)c2c(OCC(=O)Nc3cccnc3)cc3c(c2oc1=O)CCC(C)(C)O3	0	-	0	0	0	0
COc1ccc(NC(=O)NCCc2cccc(Cl)c2)cc1OC	0	0	0	0	0	0
Clc1cccc(NN=Cc2ccncc2)c1	-	0	-	-	-	-
COc1ccc2nc(C)cc(NN=Cc3ccc(F)cc3)c2c1	-	78	-	-	-	-
CCC(NC(=O)COc1cc2c(c3oc(=O)c(C)c(C)c13)CCC(C)(C)O2)C(=O)O (stereo not drawn)	0	0	0	0	0	+
O=C1OCC2CCCN2C(=O)C(CC(=O)N(CCO)Cc2ccccc2)CC=CCC1Cc1ccc(F)cc1 (stereo not drawn)	-	0	-	-	-	-
CC(=O)N=c1c(C#N)cc2c(=O)n3ccccc3nc2n1CCCOC(C)C	0	0	-	0	0	+
COc1cc(C=NNC(=O)C2CC3C=CC2C3)ccc1O (stereo not drawn)	-	0	-	-	-	-
O=C(O)C1SCCN1S(=O)(=O)c1ccc(N=NN2CCOCC2)cc1 (stereo not drawn)	0	0	0	0	0	165.3
COC(=O)CC1c2cc(C(F)(F)F)ccc2S(=O)(=O)N1C(C)(C)C (stereo not drawn)	-	0	-	-	-	-
CCCN(CCC)C(=O)C[n+]1cccc(C=NO)c1	-	0	-	-	-	-
CC1(C)CC(N2CCCCC2)=CC(=[N+]2CCCCC2)C1	0	0	0	0	90.2	0
O=C(O)c1ccc2cc(-c3ccccc3)[nH]c2c1	0	0	0	0	0	+
CCCn1c(=O)c2[nH]c(-c3ccc(S(=O)(=O)O)cc3)nc2n(CCC)c1=O	0	0	0	0	0	+
COc1ccc(C2CC(c3ccccc3)=NN2c2ccc(/C=N/NC(=O)c3ccncc3)cc2)cc1 (stereo not drawn)	0	-	0	0	0	0
CCN(CC)C(=O)COc1ccc(/C=N/NC(=O)c2cc(-c3ccccc3OC)nc3ccccc23)cc1OC	0	-	0	0	42.4	0
COc1ccc2[nH]c(C)cc(=O)c2c1	0	-	0	0	0	0
CCCCCCCCCCS(=O)(=O)NN=Cc1ccccc1OC	-	0	-	-	-	-
CN1CCN(N=Cc2nc(-c3ccc(Cl)cc3)n3ccccc23)CC1	-	0	-	-	-	-
Cc1cc(C)c2sc(N(CCCN(C)C)C(=O)c3ccc(S(=O)(=O)N(C)C4CCCCC4)cc3)nc2c1	0	37.5	0	0	0	0
COc1ccccc1N1CCN(C(=O)c2cc3c(s2)CCCCC3)CC1	0	0	0	0	0	0
N=C1/C(=C\c2ccc(Br)o2)C(=O)N=C2SC(CC(=O)N3CCCCC3)=NN12	0	0	0	0	0	0
CCN(C[C@H]1N[C@@](Cc2ccccc2)(C(=O)OC)[C@H]2C(=O)N(Cc3ccccc3)C(=O)[C@@H]12)S(=O)(=O)c1ccc(-c2ccccc2)cc1	0	0	0	0	32	0
SMILES	Y pestis TopoI	Mtb hypoxia rep	PrP 5UTR inh	PrPC TRFRET	GDH-TPI inh	Mtb FBA inh
COc1cc2c(c3oc(=O)cc(CC(=O)O)c13)CCC(C)(C)O2	0	0	0	0	0	199
COc1ccc(C(=O)N/C(=C\c2cn(C)c3ccccc23)C(=O)NCCN2CCOCC2)cc1OC	0	0	0	0	44	0
CC(/C=C/c1ccccc1)=N\Nc1nc(-c2ccccc2)cs1	0	-	0	0	31.6	0
O=C(Cn1cc(C(=O)c2ccco2)c2ccccc21)Nc1ccccc1	0	0	0	0	34	0
O=C(CCCN1C(=O)/C(=C\c2cccs2)SC1=S)NNC(=O)c1ccncc1	0	0	0	0	0	0
C[C@@]12C(=O)Nc3ccccc3C(=O)N1C1c3cc(Br)ccc3OCC1C2c1ccccc1 (stereo partly drawn)	-	0	-	-	-	-
Oc1ccc2ccccc2c1-c1sc(Nc2ccccc2)n[n+]1-c1ccc(F)cc1	99	0	0	0	0	0
Cn1cc(C(=O)N/N=C/C(Br)=C\c2ccccc2)ccc1=O	0	-	0	0	32	0
O=C(O)c1cccc(C(=O)c2cccc(C(=O)O)c2)c1	0	0	0	0	0	0
O=[N+]([O-])c1ccc(N2CCCCC2)cc1	0	0	0	0	0	0
CC(/C=C/c1ccc2c(c1)OCO2)=N/NC(=O)c1ccc(C)nc1	0	-	0	0	36	0
Clc1cc2nc3ccccn3c2cc1Cl	0	-	0	0	0	140
CCCC(C(=O)NCCO)=C1c2ccccc2C(=O)N1c1ccccc1	-	0	-	-	-	-
Cc1c(/C=N/Nc2ccc(C(=O)O)cc2)c2ccccc2n1C	0	-	0	0	41	0
CC1=C(C(=O)OCc2ccccc2)C(c2ccccc2Cl)NC(=O)N1C (stereo not drawn)	0	0	0	0	0	0
COc1ccccc1Sc1ccccc1C=NNC(N)=O	-	0	-	-	-	-
CCOc1ccc(N2C(=O)C(=Cc3ccccc3OCC(=O)OC)N(CC(=O)OC)C2=S)cc1	-	0	-	-	-	-
NCCCCC(C(=O)N1CCNCC1)n1cc(CN)nn1 (stereo not drawn)	-	0	-	-	-	-
O=C(CN1C(=O)S/C(=C\C=C\c2ccccc2)C1=O)Nc1cccc(O)c1	0	0	0	0	31.7	0
CCn1cc(C=NNC(=O)c2ccc3c(c2)c(C)c(C)n3Cc2ccccc2)c(C)n1	-	0	-	-	-	-
CCc1ccc(C2CC=C(C(=O)O)CN2S(=O)(=O)c2ccc(C)cc2)cc1 (stereo not drawn)	-	0	-	-	-	-
COc1ccc(-c2cc3ccc(O)cc3oc2=O)cc1OC	0	0	0	0	0	119
CC(=O)Oc1ccc2c(C)cc(=O)oc2c1	0	-	0	0	0	+

Screening data: PubChem BioAssay, several laboratories
